# Assay results from PubChem BioAssay.
# “And” between values parts separate entries of the source, which are not always exact repeats. Identical values can stand only once. Results filed as inconclusive are left out. The source made the active and inactive calls.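 Rule for the calls, unless noted: active = normalized viability below 100% at a tested concentration; inactive = the rest.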
# Tests used:
# [1] = growth inhibition of DIPG glioma cells, dose response, cell-based, SU-DIPG-XIII, MIPE4.0, CellTiter-Glo, qHTS (AID 1347061; cut-off not given, nearly all actives have AC50 up to about 37 µM;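 note: cells exposed to compound for 48 hours before readout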); details: SU-DIPG-XIII viability, CellTiter-Glo ATP luminescence
# [2] = growth inhibition of DIPG glioma cells, dose response, cell-based, SU-DIPG-IV, MIPE4.0, CellTiter-Glo, qHTS (AID 1347063; cut-off not given, nearly all actives have AC50 up to about 30 µM;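 note: compound exposure lasted 48 hours before the viability readout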); details: SU-DIPG-IV viability, CellTiter-Glo ATP luminescence
# [3] = growth inhibition of DIPG glioma cells, dose response, cell-based, SU-DIPG-XIII, MIPE5.0, CellTiter-Glo, qHTS (AID 1347064; cut-off not given, nearly all actives have AC50 up to about 23 µM;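 for AC50: cells exposed to compound for 48 hours before the viability read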); details: SU-DIPG-XIII viability, CellTiter-Glo ATP luminescence
# [4] = viability loss in pontine glioma line – cell-based, SU-DIPG-XXV, MIPE5.0, CellTiter-Glo, qHTS, dose response (AID 1347065; cut-off not given, nearly all actives have AC50 up to about 26 µM;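 note: cells exposed to compound for 48 hours before ATP readout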); details: CellTiter-Glo ATP luminescence
# [5] = JHH-DIPG-1 glioma cell viability, MIPE5.0 library, CellTiter-Glo luminescence, qHTS (AID 1347067; cut-off not given, nearly all actives have AC50 up to about 26 µM;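 note: cells exposed to compound for 48 hours before readout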); details: JHH-DIPG-1 glioma viability, CellTiter-Glo ATP luminescence
# [6] = sensitizers of A549 cells to miR-34 induction, primary screen, imaging, A549 dox-inducible miR-34, nuclei and caspase counts (AID 1347080;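 active = compounds whose cell count with miR-34 switched on is under 0.7 times the count with it off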); details: A549 miR-34 inducible, Hoechst nuclei count, 48 h
# [7] = modifiers of HSF1 nuclear foci, imaging, Selleck Cancer Library (AID 1347162; in the data active = plate-normalised HSF1 focus index below about 0.46); details: human cells, at 10 µM; SSMD: measured here: HSF1 foci SSMD mean; cell count: measured here: cell number; plate-normalised HSF1 focus index: stronger effect = lower value
# [8] = LFS_MB_P medulloblastoma growth inhibition, cell-based, chromothripsis tumors, cisplatin or BGB combos (AID 1671449; in the data active = inhibition above about 80%;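 note: cells exposed for 96 hours; 0% = vehicle DMSO and 100% = killing by high DMSO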); details: LFS_MB_P medulloblastoma cells
# [9] = HDN33 neuroblastoma growth inhibition, cell-based, chromothripsis tumors, cisplatin or BGB combos (AID 1671450; in the data active = inhibition above about 80%;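 note: cells exposed to compound for four days; 0% = vehicle DMSO and 100% = cell killing by high DMSO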); details: HDN33 neuroblastoma cells, stronger effect = higher value
# [10] = ICB984 medulloblastoma cell growth inhibition, synergistic combos for chromothripsis tumors, cisplatin or BGB combos (AID 1671451; call rule not given here;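 note: cells exposed for 96 hours before readout; 0% = vehicle DMSO and 100% = killing by high DMSO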); details: ICB984 medulloblastoma cells, drug combinations, stronger effect = higher value
# [11] = HTB85 osteosarcoma cell growth inhibition, synergistic combos for chromothripsis tumors, BGB or cisplatin IC20 combos (AID 1671453; in the data active = inhibition above about 80%;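 note: cells exposed for 96 hours before readout; 0% = vehicle DMSO and 100% = high DMSO killing control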); details: HTB85 osteosarcoma cells, drug combinations, stronger effect = higher value
# [12] = MDA-MB-436 breast carcinoma cell growth inhibition, synergistic combos for chromothripsis tumors, BGB or cisplatin combos (AID 1671458; call rule not given here;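 note: cells exposed for 96 hours; 0% = vehicle DMSO and 100% = killing by high DMSO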); details: MDA-MB-436 breast carcinoma growth inhibition, drug combinations, stronger effect = higher value
# [13] = growth inhibition of BT084 medulloblastoma cells, cell-based, ICGC_MB145, cisplatin and BGB IC40 combos (AID 1671461; in the data active = inhibition above about 80%;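 note: cells exposed to drugs for 96 hours; 0% = vehicle DMSO and 100% = high DMSO full killing control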); details: drug combinations, stronger effect = higher value
# [14] = growth inhibition of RCMB18 medulloblastoma cells, cell-based, cisplatin and BGB IC40 combos (AID 1671462; in the data active = inhibition above about 80%;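 note: cells exposed to compound for four days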); details: stronger effect = higher value
# [15] = growth inhibition of CRL1545 osteosarcoma cells, cell-based, cisplatin and BGB IC20 combos (AID 1671464; in the data active = inhibition above about 80%;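 note: cells exposed to compound for 96 hours before readout; 0% = vehicle DMSO and 100% = high DMSO killing control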); details: stronger effect = higher value
# [16] = SU-DIPG-VI glioma cell viability, MIPE4.0 library, CellTiter-Glo luminescence, qHTS (AID 1347066; cut-off not given, nearly all actives have AC50 up to about 30 µM;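 note: cells exposed to compound for 48 hours before readout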); details: CellTiter-Glo ATP luminescence
# [17] = survival rescue of mitochondrial mutant cells in low glucose, primary screen, MELAS cybrids, Rieske KO mouse fibroblasts, CellTiter-Glo (AID 1508586;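 active = mean z-score across replicates of 1.96 or higher in either the MELAS or the Rieske mutant cell line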;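 note: z relative to plate mean and SD of compound and empty wells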)
# [18] = ovarian cancer cell viability with rucaparib, profiling panel, oncology-focused library, rucaparib conditional (AID 1508598); details: patient-derived ovarian cancer cells, CellTiter-Glo viability, 144 h, stronger effect = lower value
# [19] = stronger effect = lower value, cell number ratio, induced over uninduced
# [20] = measured here: relative caspase fold change +Dox/-Dox
# [21] = measured here: total cells with miR-34 induction, stronger effect = lower value
# [22] = measured here: total cells without miR-34 induction
# [23] = measured here: with BGB IC20 combination, at 0.5 µM
# [24] = measured here: with cisplatin IC20 combination, at 0.5 µM
structure (smiles),measurement,setting,value
CC(C)(C)OC(=O)Nc1ccc(-c2cc(C(=O)NCCCCCCC(=O)NO)no2)cc1,AC50,[1],13.2 µM (active)
same,AC50,[2],2.64 µM (active)
same,AC50,[3],1.86 µM (active)
same,AC50,[4],2.95 µM (active)
same,AC50,[5],3.72 µM (active)
same,fold change,[6]; [19],1.08 (inactive)
same,fold change,[6]; [20],1.18
same,cell count,[6]; [21],3170
same,cell count,[6]; [22],2940
same,SSMD,[7],-0.325
same,cell count,[7],7020
same,plate-normalised HSF1 focus index,[7],0.983 (inactive)
same,inhibition,"[8]; at 0.5 µM, stronger effect = higher value",-18.3% (inactive) and -10.4% (inactive)
same,inhibition,"[8]; measured here: combination with BGB IC20, at 0.005 µM",-24.2% and -11.2%
same,inhibition,"[8]; measured here: combination with BGB IC40, at 0.005 µM",-24.3% and -8.96%
same,inhibition,"[8]; measured here: combination with BGB IC40, at 0.05 µM",-25.1% and 5.48%
same,inhibition,"[8]; measured here: combination with cisplatin, at 0.5 µM, stronger effect = higher value",-19.2% and 23.7%
same,inhibition,"[8]; measured here: combination with cisplatin, at 5 µM, stronger effect = higher value",70% and 74.7%
same,inhibition,"[9]; BGB combo, at 5 µM",75.4% and 95.4%
same,inhibition,[9]; at 0.5 µM,-11.6% (inactive) and 3.28% (inactive)
same,inhibition,"[9]; cisplatin combo, at 5 µM",84.3% and 99.1%
same,inhibition,[9]; [23],-23% and -2.22%
same,inhibition,[9]; [24],1.12% and 13.2%
same,inhibition,"[9]; single agent, at 5 µM",86.2% and 98%
same,inhibition,"[10]; BGB IC20 combo, at 0.005 µM",-9.7% and -9.21%
same,inhibition,"[10]; BGB IC40 combo, at 0.005 µM",-27.3% and -46%
same,inhibition,"[10]; BGB IC40 combo, at 0.05 µM",38.6% and 39.7%
same,inhibition,[10]; at 0.5 µM,-16.4% (inactive) and -21.9% (inactive)
same,inhibition,"[10]; cisplatin combo, at 0.05 µM",35.7% and 37.3%
same,inhibition,"[10]; cisplatin combo, at 0.5 µM",-28% and -20.5%
same,inhibition,"[10]; cisplatin combo, at 5 µM",-41.9% and -70.6%
same,inhibition,"[10]; measured here: 5 uM single agent, at 5 µM",-17.6% and -12.3%
same,inhibition,[11]; at 0.5 µM,-17.8% (inactive) and -4.69% (inactive)
same,inhibition,"[11]; measured here: with BGB IC20, at 0.5 µM",-25.7% and -17.1%
same,inhibition,"[11]; measured here: with BGB IC20, at 5 µM",49.9% and 86.7%
same,inhibition,"[11]; measured here: with cisplatin IC20, at 0.5 µM",-5.92% and 8.08%
same,inhibition,"[11]; measured here: with cisplatin IC20, at 5 µM",62.7% and 92.5%
same,inhibition,"[11]; single agent, at 5 µM",77.5% and 87.2%
same,inhibition,[12]; at 0.5 µM,-5.18% (inactive) and -14.7% (inactive)
same,inhibition,"[12]; measured here: BGB combination, at 0.5 µM",-6.05% and -29.4%
same,inhibition,"[12]; measured here: BGB combination, at 5 µM",54.7% and 62.5%
same,inhibition,"[12]; measured here: cisplatin combination, at 0.5 µM",-18.7% and -11.1%
same,inhibition,"[12]; measured here: cisplatin combination, at 5 µM",56.9% and 63%
same,inhibition,[13]; at 0.5 µM,9.8% (inactive) and 2.37% (inactive)
same,inhibition,"[13]; cisplatin combination, at 0.5 µM",8.11% and 13.2%
same,inhibition,"[13]; cisplatin combination, at 5 µM",29.8% and 83.8%
same,inhibition,"[13]; measured here: BGB IC40 combination 0.05 uM, at 0.05 µM",-31% and -31.3%
same,inhibition,"[13]; single agent, at 5 µM",33.2% and 32%
same,inhibition,[14]; at 0.5 µM,-13.3% (inactive) and 2% (inactive)
same,inhibition,"[14]; cisplatin combo, at 5 µM",55.6% and 86.3%
same,inhibition,"[14]; measured here: BGB IC40 combination, at 0.05 µM",43.9% and -7.68%
same,inhibition,"[14]; measured here: combination with cisplatin, at 0.5 µM",-24.8% and 36.6%
same,inhibition,"[14]; single agent, at 5 µM",42.9% and 30.3%
same,inhibition,[15]; at 0.5 µM,51.1% (inactive) and 53.4% (inactive)
same,inhibition,[15]; [23],34.6% and 54.1%
same,inhibition,[15]; [24],58.7% and 53.1%
same,inhibition,"[15]; single agent, at 0.05 µM",-13.9% and 7.41%
same,inhibition,"[15]; single agent, at 5 µM",94% and 95%
CN(C)c1nc(Cc2ccc(NC(=O)c3ccc4ccccc4c3)cc2)nc(Cl)c1CC(=O)O,outcome,[1],inactive
same,outcome,[16],inactive
COc1ccc2cc(-c3nc(-c4ccc(S(C)=O)cc4)[nH]c3-c3ccncc3)ccc2c1 (stereo not given),outcome,[1],inactive
same,outcome,[3],inactive
same,AC50,[4],14.8 µM (active)
same,outcome,[16],inactive
same,fold change,[6]; [19],1.33 (inactive)
same,fold change,[6]; [20],0.892
same,cell count,[6]; [21],7650
same,cell count,[6]; [22],5750
same,SSMD,[7],4.96
same,cell count,[7],6890
same,plate-normalised HSF1 focus index,[7],1.27 (inactive)
same,z-score,"[17]; MELAS cybrid survival, CellTiter-Glo 48 h, stronger effect = higher value",-0.573 (inactive)
same,z-score,"[17]; Rieske KO mouse fibroblast survival, CellTiter-Glo 72 h",0.971
same,viability,"[18]; at 0.000305 µM, OCI-C5x cells, with rucaparib 10 µM, 100% = cells with rucaparib alone",108% (inactive)
same,viability,"[18]; at 0.000305 µM, OCI-C5x cells, without rucaparib",102% (inactive)
same,viability,"[18]; at 0.000305 µM, OCI-P5x cells, with rucaparib 20 µM, 100% = cells with rucaparib alone",107% (inactive)
same,viability,"[18]; at 0.000305 µM, OCI-P5x cells, without rucaparib",103% (inactive)
same,viability,"[18]; at 0.00122 µM, OCI-C5x cells, with rucaparib 10 µM, 100% = cells with rucaparib alone",95.3% (active)
same,viability,"[18]; at 0.00122 µM, OCI-C5x cells, without rucaparib",101% (inactive)
same,viability,"[18]; at 0.00122 µM, OCI-P5x cells, with rucaparib 20 µM, 100% = cells with rucaparib alone",107% (inactive)
same,viability,"[18]; at 0.00122 µM, OCI-P5x cells, without rucaparib",105% (inactive)
same,viability,"[18]; at 0.00488 µM, OCI-C5x cells, with rucaparib 10 µM, 100% = cells with rucaparib alone",106% (inactive)
same,viability,"[18]; at 0.00488 µM, OCI-C5x cells, without rucaparib",95.5% (active)
same,viability,"[18]; at 0.00488 µM, OCI-P5x cells, with rucaparib 20 µM, 100% = cells with rucaparib alone",103% (inactive)
same,viability,"[18]; at 0.00488 µM, OCI-P5x cells, without rucaparib",96.1% (active)
same,viability,"[18]; at 0.0195 µM, OCI-C5x cells, with rucaparib 10 µM, 100% = cells with rucaparib alone",96.9% (active)
same,viability,"[18]; at 0.0195 µM, OCI-C5x cells, without rucaparib",107% (inactive)
same,viability,"[18]; at 0.0195 µM, OCI-P5x cells, with rucaparib 20 µM, 100% = cells with rucaparib alone",91.1% (active)
same,viability,"[18]; at 0.0195 µM, OCI-P5x cells, without rucaparib",90.7% (active)
same,viability,"[18]; at 0.0781 µM, OCI-C5x cells, with rucaparib 10 µM, 100% = cells with rucaparib alone",104% (inactive)
same,viability,"[18]; at 0.0781 µM, OCI-C5x cells, without rucaparib",109% (inactive)
same,viability,"[18]; at 0.0781 µM, OCI-P5x cells, with rucaparib 20 µM, 100% = cells with rucaparib alone",95.6% (active)
same,viability,"[18]; at 0.0781 µM, OCI-P5x cells, without rucaparib",95.1% (active)
same,viability,"[18]; at 0.313 µM, OCI-C5x cells, with rucaparib 10 µM, 100% = cells with rucaparib alone",145% (inactive)
same,viability,"[18]; at 0.313 µM, OCI-C5x cells, without rucaparib",122% (inactive)
same,viability,"[18]; at 0.313 µM, OCI-P5x cells, with rucaparib 20 µM, 100% = cells with rucaparib alone",87.7% (active)
same,viability,"[18]; at 0.313 µM, OCI-P5x cells, without rucaparib",93.7% (active)
same,viability,"[18]; at 1.25 µM, OCI-C5x cells, with rucaparib 10 µM, 100% = cells with rucaparib alone",122% (inactive)
same,viability,"[18]; at 1.25 µM, OCI-C5x cells, without rucaparib",148% (inactive)
same,viability,"[18]; at 1.25 µM, OCI-P5x cells, with rucaparib 20 µM, 100% = cells with rucaparib alone",106% (inactive)
same,viability,"[18]; at 1.25 µM, OCI-P5x cells, without rucaparib",84% (active)
same,viability,"[18]; at 5 µM, OCI-C5x cells, with rucaparib 10 µM, 100% = cells with rucaparib alone",110% (inactive)
same,viability,"[18]; at 5 µM, OCI-C5x cells, without rucaparib",113% (inactive)
same,viability,"[18]; at 5 µM, OCI-P5x cells, with rucaparib 20 µM, 100% = cells with rucaparib alone",26.6% (active)
same,viability,"[18]; at 5 µM, OCI-P5x cells, without rucaparib",26.9% (active)
